# Assay results taken from the supplement of paper PMC12494721.
# Where a name gives a salt, the structure may show the parent alone.
# Tested on: Escherichia coli IAI1
# Test: growth (OD595) fold change vs plate DMSO controls (fold change (ratio)); higher = more growth
# Conditions: incubation time: 27 h, anaerobic, 37 °C
# Procedure, shortened: (§1)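 Anaerobic 27 h, 37 °C mGAM 96-well cultures were shaken, then read for absorbance at 595 nm. Values were blank-subtracted and corrected for compound background using 20 µM compound solutions in water. A calibration factor of 5 converted them to OD. Growth is the fold change versus the median of plate DMSO controls. Fold changes above 1.5 were set to NA, and values are the mean of 2 biological replicates.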
row,SMILES,growth
1,CN1CCN2c3ccccc3Cc3ccccc3C2C1 (stereo not given) [Mianserine hydrochloride] (20 µM),0.996
2,O=C(Oc1cccc2cccnc12)c1ccccc1 [Benzoxiquine] (20 µM),0.939
3,Cc1cc(=O)n(-c2ccccc2)n1C [Antipyrine] (20 µM),0.959
4,O=C1c2cccc(O)c2C(=O)c2c(O)cccc21 [Danthron] (20 µM),1.21
5,Cc1c(Nc2ncccc2C(=O)O)cccc1C(F)(F)F [Flunixin meglumine] (20 µM),1.04

# Tested on: Klebsiella aerogenes DSM 30053
# Test: as above
# Conditions: incubation time: 27 h, anaerobic, 37 °C
# Procedure, shortened: as §1
row,SMILES,growth
1,COc1ccc(CC(C)NCC(O)c2ccc(O)c(NC=O)c2)cc1 (stereo not given) [Formoterol fumarate] (20 µM),1.11
2,CCN(CC)CCc1nc(-c2ccccc2)no1 [Oxolamine citrate salt] (20 µM),0.968
3,O=C(O)c1cc(-c2ccc(F)cc2F)ccc1O [Diflunisal] (20 µM),0.985
4,NC(=O)NC1NC(=O)NC1=O (stereo not given) [Allantoin] (20 µM),1
5,CN1CCCN=C1/C=C/c1cccs1 [Pyrantel tartrate] (20 µM),1.1
6,CCN1CCN(c2cc3c(cc2F)c(=O)c(C(=O)O)cn3C2CC2)CC1 [Enrofloxacin] (20 µM),0.107
7,CCCNC(C)C(=O)Nc1c(C)csc1C(=O)OC (stereo not given) [Articaine hydrochloride] (20 µM),1.03
8,CCN(CC)CC(=O)Nc1c(C)cccc1C [Lidocaine hydrochloride] (20 µM),0.979
9,CCn1cc(C(=O)O)c(=O)c2cc(F)c(N3CCNC(C)C3)c(F)c21 (stereo not given) [Lomefloxacin hydrochloride] (20 µM),0.252
10,C[C@]12CCC(=O)C=C1CC[C@@H]1[C@@H]2C(=O)C[C@@]2(C)[C@H]1CC[C@]2(O)C(=O)CO [Cortisone] (20 µM),1
11,CCN(CC)CCNC(=O)c1cc(Cl)c(N)cc1OC [Metoclopramide monohydrochloride] (20 µM),1
12,C[C@@H](CN1CC(=O)NC(=O)C1)N1CC(=O)NC(=O)C1 [Dexrazoxane hydrochloride] (20 µM),1.05
13,CCOc1ccc(NC(C)=O)cc1 [Phenacetin] (20 µM),1.01
14,CC(C)C(=O)Nc1ccc([N+](=O)[O-])c(C(F)(F)F)c1 [Flutamide] (20 µM),0.938
15,Cc1ccc2c([nH]c(=O)c3c(=O)cc(C(=O)OCCC(C)C)oc32)c1C [Repirinast] (20 µM),0.997
16,CCCCc1oc2ccccc2c1C(=O)c1cc(I)c(OCCN(CC)CC)c(I)c1 [Amiodarone hydrochloride] (20 µM),0.991
17,NCc1ccc(S(N)(=O)=O)cc1 [Mafenide hydrochloride] (20 µM),1.04
18,CC[C@@H](CO)NCCN[C@@H](CC)CO [Ethambutol dihydrochloride] (20 µM),1.01
19,Nc1c2ccccc2nc2ccccc12 [Aminacrine] (20 µM),0.922
20,CC(C(=O)O)c1cccc(C(=O)c2ccccc2)c1 (stereo not given) [Ketoprofen] (20 µM),0.993
21,CCOC(=O)[C@H](CCc1ccccc1)N[C@H]1CS[C@H](c2cccs2)CN(CC(=O)O)C1=O [Temocapril hydrochloride] (20 µM),1.08
22,CC(COc1ccccc1)N(CCCl)Cc1ccccc1 (stereo not given) [Phenoxybenzamine hydrochloride] (20 µM),1.01
23,CC1(C)OC(=O)NC1=O [Dimethadione] (20 µM),0.949
24,c1cnc(N2CCN(Cc3ccc4c(c3)OCO4)CC2)nc1 [Piribedil] (20 µM),1.07
25,O=c1[nH]c(=O)n(C2CCCO2)cc1F (stereo not given) [Tegafur] (20 µM),1.01
26,Nc1ccc(S(=O)(=O)Nc2ncccn2)cc1 [Sulfadiazine] (20 µM),1.06
27,Cc1onc(-c2c(Cl)cccc2Cl)c1C(=O)N[C@@H]1C(=O)N2[C@@H]1SC(C)(C)[C@@H]2C(=O)O [Dicloxacillin sodium salt hydrate] (20 µM),0.975
28,CN(C)CCC=C1c2ccccc2C=Cc2ccccc21 [Cyclobenzaprine hydrochloride] (20 µM),0.985
29,C#C[C@]1(O)CC[C@H]2[C@@H]3CCc4cc(O)ccc4[C@H]3CC[C@@]21C [Ethinylestradiol] (20 µM),1.07
30,CN1CC(O)c2cc(N=NC(N)=O)c(O)cc21 (stereo not given) [Carbazochrome] (20 µM),0.984
